# Screen size: about 360,000 compounds; about 80 (0.02%) were called active. This excerpt belongs to a sample that is enriched for actives. Unmarked numbers belong to inactive results.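 How the source made its calls: active means activation above the run cutoff, the mean activation of all test compounds plus 3 SD (cut at about 40% in these data); inactive means the rest.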
# Assay: ATP EC20 calcium response enhancers, parental CHO-K1 – cell-based, Fluo-8 calcium fluorescence, full deck, 1536-well, counter-screen for M1 PAM project, primary screen (AID 602247);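 further: peak over basal fluorescence ratio in a 140 s read after ATP addition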
# Settings: parental CHO-K1, ATP EC20, Fluo-8 calcium fluorescence; at 3 µM; stronger effect = higher value; 0% at ATP EC20, 100% at ATP max
row,Compound,activation
1,CC(NC(=O)COc1cccnc1[N+](=O)[O-])c1ccc(Cl)cc1Cl (stereo not given),-1.02%
2,CCC(C(=O)NC1CCCC1)N(C(=O)Cn1nnc(-c2ccc(C)o2)n1)c1ccc(OC)c(OC)c1 (stereo not given),-0.54%
3,CC1(C(=O)NS(=O)(=O)c2cccs2)CCN1C(=O)Cc1ccc(-c2ccccc2)cc1 (stereo not given),13%
4,CCOc1cc(/C=N/NC(=O)c2cc(-c3ccccc3)nc3ccccc23)ccc1O,40.7% (active)
5,COCCNC(=O)C1CCN(C(=O)C2CC(=O)N(c3ccc(C)cc3)C2)CC1 (stereo not given),7.97%
6,CC(NC(=O)CN(C)S(=O)(=O)c1ccc(F)cc1)C1CC2CCC1C2 (stereo not given),9.24%
7,O=C(NCc1ccccc1)C(c1ccco1)N(C(=O)c1csnn1)c1ccccc1F (stereo not given),-7%
8,NC1=NC(=O)C2(COC(c3ccccc3Cl)OC2)S1 (stereo not given),19%
9,CN(C)/C=C(\C#N)C(=O)c1cccnc1Oc1ccc(F)cc1F,13.9%
10,CCCCN(C(=O)c1cccc(N2C(=O)c3ccccc3C2=O)c1)c1c(N)n(CCCC)c(=O)[nH]c1=O,11.7%
11,COc1ccc(S(=O)(=O)N2CN(CCc3ccc(OC)c(OC)c3)c3nc4ccccc4nc32)cc1,1.88%
12,O=S(=O)(NC1CCCCC1N1CCN(c2ccccc2F)CC1)c1ccccc1 (stereo not given),19.1%
13,CN(C)CCCOc1ccc(-c2ccc3nccn3c2)cn1,15.7%
14,COc1ccc(OC)c(NC(=O)CSc2nc3cccnc3n2C)c1,9.99%
15,CC(=O)NC1=NC(=O)CS1,15.2%
16,O=C(/C=N/O)Nc1ccccc1,6.67%
17,CCN(CC)Cc1cc(C(C)=O)ccc1O,-6.07%
18,COc1ccccc1NC(=O)C(CC(=O)O)Cc1cc(C)cc(C)c1 (stereo not given),22.4%
19,Cc1noc(NS(=O)(=O)c2ccc(NC(=O)c3oc4ccc(F)cc4c3C)cc2)c1C,14.4%
20,COc1ccc(NC(=O)CNc2cc(S(=O)(=O)N3CCOCC3)ccc2N2CCOCC2)c(OC)c1,9.94%
21,CCc1ccc(N2CC(C(=O)NC3=NCCS3)CC2=O)cc1 (stereo not given),-0.63%
22,CC(NC(=O)c1cc2cc(Cl)ccc2oc1=N)c1ccccc1 (stereo not given),4.16%
23,Cc1ccc(C(=O)O)cc1N1C(=O)CCCC1=O,17.6%

row,Compound,activation
1,O=c1cc(CN2CCN(S(=O)(=O)/C=C/c3ccccc3)CC2)c2ccc(O)cc2o1,-3.7%
2,O=C(CSc1nnc(-c2cccs2)n1Cc1ccco1)c1ccc2c(c1)OCO2,22.8%
3,CCOc1ccc(C(=O)Nc2ccc(S(=O)(=O)NCC3CCCO3)cc2)cc1OCC (stereo not given),-16.7%
4,O=C(O)c1cccc2c1C(=O)N(C1CCCCC1)C2,12.5%
5,COc1ccc(NC(=O)NN2CCN(C)CC2)c(OC)c1,15.7%
6,OCC(O)C1OCOC(C(O)CO)C1O (stereo not given),-2.45%
7,Cc1ccc(NC(=O)CN(C)C(=O)c2ccc(Br)o2)cc1,-2.97%
8,COc1ccc(CCN2CC(C(=O)OCC(=O)NCc3ccccc3Cl)CC2=O)cc1OC (stereo not given),-3.82%
9,COc1ccc(C2=NOC(Cn3nc(C(=O)NCc4ccc5c(c4)OCO5)cc3-c3ccccc3)C2)cc1 (stereo not given),14.9%
10,COc1ccc(S(=O)(=O)N2CCOCC2)cc1NC(=O)CSc1ncnc2ccccc12,-10.6%
11,COC(C[C@@H](O)C[C@@H](O)[C@H](C)OCc1ccccc1)OC,17.1%
12,O=C(Nc1ccccc1)c1nnsc1S(=O)(=O)c1ccc(Cl)cc1,-4.32%
13,Cc1ccc(-c2ccc(C3=CC(=O)CC(C)(C)C3=O)cc2)cc1,8.88%
14,COc1cc(CCC(=O)N2CCN(c3ccccc3Cl)CC2)cc(OC)c1OC,15.8%
15,COc1cc(CNc2ncn[nH]2)ccc1OCc1ccccc1C,-0.62%
16,Cc1c(C#N)c2ncn(CC#N)c(=O)c2n1-c1ccccc1,10.7%
17,CCOC(=O)C1(Cc2ccc(O)cc2)NC(c2ccccc2F)C2C(=O)N(C)C(=O)C21 (stereo not given),24%
18,Cc1cccc(N2C(=O)C3C(c4ccccc4)OC4(C(=O)c5ccccc5C4=O)C3C2=O)c1 (stereo not given),10.9%
19,C/C(=N/NC(=O)CSc1ccccn1)c1ccc([N+](=O)[O-])cc1,22.4%
20,Cc1ccc(/C=C2\CCn3c2nc2cc(C(=O)O)ccc2c3=O)c(C)c1,17.1%
21,Cc1ccc(N2CCN(c3ccc(C)cc3)C2c2ccccn2)cc1,-7.38%
22,Cc1ccc(C(C)C)c(OCCSc2nc3ccccc3n2CC(=O)O)c1,1.93%
23,O=C(NC12CC3CC(CC(C3)C1)C2)N1CCCC(CO)C1 (stereo not given),11.3%

row,Compound,activation
1,CCOc1cc2c(Cl)ncnc2c(OCC)c1OCC,-10.2%
2,Nc1nc(O)c(CC(=O)O)s1,1.33%
3,O=C(CN(c1ccccc1)S(=O)(=O)c1ccc(Cl)cc1)Nc1ccccc1C(=O)N1CCCC1,8.26%
4,O=C(N[C@H]1C/C=C\C(c2cccc(F)c2)N(Cc2ccccc2)C(=O)C1)OCC1c2ccccc2-c2ccccc21 (stereo not given in full),-2.24%
5,O=C(CCCCCn1c(=S)[nH]c2ccsc2c1=O)NC1CCCCC1,16.9%
6,CC(C)C(=O)N1CC(=O)Nc2ccc(F)cc2C1c1ccc(F)cc1 (stereo not given),3.77%
7,COc1cccc(-c2nc3n(n2)C(c2ccccc2Cl)C(C(N)=O)=C(C)N3)c1 (stereo not given),3.28%
8,CC1(C)O[C@@H]2[C@H](O1)[C@@H](CO)O[C@H]2n1c(N2CCCCC2)nc2c(N)ncnc21,11.6%
9,O=C(OCC(=O)N1CCN(C(=O)c2ccco2)CC1)c1ccccc1Cc1ccccc1,8.99%
10,Cc1nc(C(F)(F)F)ccc1C(=O)N1CCC1(C)C(=O)NS(=O)(=O)c1ccccc1Cl (stereo not given),11.4%
11,CCn1c(SCC(=O)Nc2ccc(OC)c(OC)c2)nnc1-c1c[nH]c2ccccc12,22.7%
12,O[C@@H]1C[C@H](c2ccccc2)N(Cc2cccs2)C[C@H]1n1cc(C2CC2)nn1,31.2%
13,O=C(NC1CCCC1)C(c1ccc(N2CCOCC2)cc1)N(C(=O)c1ccco1)c1ccccc1F (stereo not given),4.16%
14,O=C(OCC(=O)N1CCCCCC1)c1ccc(Cl)nc1,21.8%
15,Cc1cccc([C@H]2[C@@H]3C=CC[C@@H](C)[C@@H]3C(=O)N2Cc2ccccc2)c1,-0.48%
16,O=C(Cn1cc(C(F)(F)F)ccc1=O)N/N=C/c1ccc(Cl)cc1Cl,3.42%
17,CCn1c(O)c(N=NC2=NC(=O)CS2)c2cc(C)ccc21,-3.3%
18,Cc1ccc(-c2nnc(Nc3ccc(C(=O)N(C)C)cc3)c3ccccc23)cc1S(N)(=O)=O,-6.44%
19,O=C(Nc1cccnc1)c1cc2cc(Br)ccc2oc1=O,-7.52%
20,Cc1ccc(SCCN2C(=O)NC(C)(C)C2=O)cc1,11.2%
21,COc1ccccc1C(=O)N/C(=C/c1ccc2c(c1)OCO2)C(=O)Nc1cccc(C(=O)O)c1,-17.7%
22,S=C(Nc1ccc2c(c1)OCO2)N1CCCC1,12.1%
23,CN[C@H](C(=O)NC[C@H]1O[C@@H](n2cnc3c(N)ncnc32)[C@H](O)[C@@H]1O)[C@@H](C)OCc1ccccc1,11.7%

row,Compound,activation
1,O=C(NC1CC2CCCC(C1)N2C(=O)N1CCCCC1)C1CCCCC1 (stereo not given),7.85%
2,COc1ccc(CN2C(=O)CC(Cc3ccc(C)cc3)C2=O)cc1OC (stereo not given),0.86%
3,O=C(CN1C(=O)c2ccc([N+](=O)[O-])cc2C1=O)Nc1nnc(C2CC2)s1,1.72%
4,C/C(CCc1ccccc1)=N\NC(=O)c1ccc(CN2CCOCC2)cc1,10.1%
5,C[C@H]([C@@H](O)[C@@H](O)[C@@H](C)C(C)(C)C)[C@H]1CC[C@H]2C3CC[C@H]4C[C@H](OS(=O)(=O)O)[C@@H](OS(=O)(=O)O)C[C@]4(C)[C@H]3CC[C@]12C (stereo not given in full),46.3% (active)
6,COc1ccc(C2/C=C\CN(S(=O)(=O)c3cccs3)CC(=O)N2Cc2ccc(F)cc2)cc1 (stereo not given),-11.5%
7,NC(=O)C1(Nc2ccc(-c3ccccc3)cc2)CCCC1,0.81%
8,CC(C)CC(=O)c1c[nH]c(C(=O)NCc2ccccc2)c1,0.92%
9,CCOc1ccccc1NC(=O)C1CCN(S(=O)(=O)c2c(C)nn(C)c2C)CC1,-1.01%
10,COc1ccc(NC(=O)c2sc(N3CCOCC3)nc2-c2ccccc2)c(OC)c1,44.6% (active)
11,CC(C)(C)c1ccc(/C=C2\Oc3c(ccc(O)c3CN3CCN(CCO)CC3)C2=O)cc1,4.37%
12,COc1ccc(OC)c(S(=O)(=O)N2CCCC(C(=O)NCCc3ccccc3)C2)c1 (stereo not given),-2.03%
13,CC(C)NC(=O)NC(=O)CSc1nnc(-c2ccccc2F)n1N,30%
14,COc1ccc(O)c(C=Nc2cc(C)on2)c1,1.78%
15,O=c1[nH]c(CCl)nc2cc(-c3ccc(Cl)cc3)sc12,13%
16,CCOc1ccc(NC(=S)N2CCC(N(C)CC3CCCO3)CC2)cc1 (stereo not given),23.7%
17,Cc1cccc(CC2(O)C(=O)Nc3ccccc32)n1 (stereo not given),12.3%
18,CCCC(C(=O)NC1CCCC1)N(C(=O)Cn1nnc(-c2ccc(C)o2)n1)c1cccc(O)c1 (stereo not given),13.1%
19,O=C(Nc1ccc(Br)cc1)c1cccc(NC(=O)C2C3CC4OC(=O)C2C4C3)c1 (stereo not given),9.66%
20,Cc1cc(C)c(S(=O)(=O)N(C)CC(=O)NCC2CCCO2)c(C)c1 (stereo not given),-22.7%
21,COc1cc(OC)cc(C(=O)NNC(=O)CNC(=O)c2ccc(Br)o2)c1,-26.2%

# — PubChem BioAssay AID602247 (The Scripps Research Institute Molecular Screening Center, 2012)
